Compound activity as filed in PubChem BioAssay.
ROMK primary – ROMK potassium channel modulators, primary screen, cell-based, thallium flux, MLSMR library; 2% of 130,000 active; ATP-sensitive inward rectifier potassium channel 1 (Homo sapiens), P48048; AID 1918, 2009; B-score at 10 µM; Tet-inducible ROMK, thallium flux fluorescence; actives lie on both sides;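 active = signal ratio slope over the read window, or its plate-corrected B-score, at least 3 SD from the plate mean, either direction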;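 note: B-score of the F/F0 ratio slope over 7 to 12 s after thallium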
Target sequence (P48048 whole entry, looked up): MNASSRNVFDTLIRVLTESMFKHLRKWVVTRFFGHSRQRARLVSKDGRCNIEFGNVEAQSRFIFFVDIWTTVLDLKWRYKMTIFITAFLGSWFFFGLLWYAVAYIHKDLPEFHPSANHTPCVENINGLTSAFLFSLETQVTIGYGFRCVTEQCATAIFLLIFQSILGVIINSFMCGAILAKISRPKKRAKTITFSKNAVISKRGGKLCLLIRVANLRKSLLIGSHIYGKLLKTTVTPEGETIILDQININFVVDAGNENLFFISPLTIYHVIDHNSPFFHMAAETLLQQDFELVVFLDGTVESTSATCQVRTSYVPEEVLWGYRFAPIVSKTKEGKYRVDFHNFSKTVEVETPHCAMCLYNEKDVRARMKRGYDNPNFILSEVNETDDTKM
L major viab – Leishmania major promastigote growth inhibition, primary screen; Leishmania major promastigotes, resazurin fluorescence viability; AID 1063, 2008; 9% of 200,000 active; inhibition, % at 10 µM; in the data active = inhibition above about 50%;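 note: promastigotes grown with compound for 44 hours at 28 °C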
Ins promoter up – insulin promoter activators in MIN6 cells, imaging, high-content screening, mouse beta cells; z-score at 5 µM; 0.3% of 190,000 active; AID 1625, 2009; MIN6 insulin promoter-GFP reporter; active compounds read high;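 active = z-score above 3 at 5 µM with at least 500 cells counted in the well; inconclusive = wells under 500 cells, flagged as cytotoxic or low count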
Cl transport mod – KCC2 cotransporter modulators, thallium flux, primary screen, cell-based, HEK293 KCC2, FluoZin-2 fluorescence, MLSMR | KCC2 cells, thallium flux FluoZin-2 fluorescence | B-score of Tl+ flux slope (higher = more flux/activation; lower = inhibition) at 10 µM | 2.2% of 190,000 active | AID 1456, 2008;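 active = thallium flux slope and its plate-corrected score both differing from the plate sample mean at a set confidence after two filtering rounds, in either direction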;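 note: slope of fluorescence scaled to starting intensity during 10 to 20 s after thallium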
WT yeast gro inh – growth inhibition of WT strain, primary screen, mitochondrial fusion inhibitor project, WT and mutant strains, chemical genetic. inhibition, % at 10 µM. 2.1% of 190,000 active. mitochondrial fusion phenotypic screen. AID 1362, 2008; in the data active = inhibition above about 58%; tested in S. cerevisiae
Insulin prom inh – inhibitors of insulin promoter-driven GFP, primary screen, imaging, TRM-6 cells (human fetal islet line), eGFP reporter, cell count | reporter expression induced with tamoxifen | inhibition, % at 2 µM | 0.9% of 130,000 active | AID 1273, 2008;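 active = inhibition above the mean plus 3 SD, with well images judged a real hit on visual review, cut at about 60% in these data, passing the limit was not always enough; inconclusive = inhibition over the cutoff but images rejected on review; inactive = inhibition not above the cutoff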
KCC2 secondary – KCC2 modulators in sodium-free buffer, confirmation, cell-based, HEK293 KCC2, thallium flux, secondary assay. shares compounds with Cl transport mod. FluoZin2 fluorescence; active compounds read high. normalised thallium flux (F/F0 slope) at 10 µM. 15% of 3,700 active. AID 1713, 2009;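 active = thallium flux slope above the same plate's solvent-only control mean plus 3 SD; inconclusive = the two replicate wells disagree; inactive = no significant difference from solvent-only control wells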
KCC2 bumet counter – thallium flux persisting under bumetanide in KCC2 cells, confirmation, counter-screen for KCC2 modulator project, cell-based, HEK293 KCC2, FluoZin2, secondary assay 3; normalized thallium flux at 10 µM; shares compounds with Cl transport mod; 49% of 3,700 active; HEK293-KCC2 + bumetanide/ouabain; active compounds read high; AID 1714, 2009;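 active = thallium entry rate above the same plate's blocked-transporter control wells by more than 3 SD; inconclusive = the two repeat wells disagree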;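 note: raw slope of fluorescence over initial fluorescence between 10 and 20 s after thallium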
KCC2 sec2 – KCC2 modulators without ouabain present, confirmation, cell-based, HEK293 KCC2, thallium flux, FluoZin2, secondary assay 2; shares compounds with Cl transport mod; thallium flux FluoZin2 fluorescence; actives lie on both sides; F/F0 rise rate, 10–20 s post-thallium; normalized thallium flux at 10 µM; 23% of 3,700 active; AID 1715, 2009;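 active = thallium flux slope more than 3 SD above or below the plate's solvent-only control mean, mostly below; inconclusive = the two repeat wells disagreed; inactive = no significant shift from solvent-only controls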;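 note: raw slope with 0.1% DMSO as baseline and bumetanide as block control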
HEK counter1 – thallium flux modulation in parental HEK cells, confirmation, counter-screen for KCC2 modulator project, cell-based, counterscreen 1 | thallium flux rate (normalised fluorescence) at 10 µM | HEK293 parental cells, thallium flux FluoZin2, ouabain; baseline-ratio fluorescence slope, 10–20 s after thallium | shares compounds with Cl transport mod | 46% of 3,700 active;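 active = thallium flux rate significantly above the same plate's solvent-only control wells, beyond their mean plus 3 SD; inconclusive = the two replicate wells gave conflicting results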
KCC2 retest ouab – KCC2 inhibitors and activators, ouabain retest, confirmation, HEK-KCC2 cells; shares compounds with Cl transport mod; HEK293-KCC2, thallium flux FluoZin2 fluorescence; bidirectional: low = inhibitor, high = activator; raw Tl+ flux slope (below DMSO = inhibition, above = activation) at 10 µM; 48% of 3,700 active;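 active = thallium flux slope beyond 3 SD from same-plate DMSO control mean in most replicates, usually higher, sometimes lower; inconclusive = repeat tests gave conflicting results; inactive = no significant difference from controls in most replicates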;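 note: slope of initial-normalized fluorescence between seconds 10 and 20 after thallium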
HEK counter2 – native HEK Tl+ uptake effects, second counter-screen – HEK cells, counterscreen 2, counter-screen for KCC2 modulator project, confirmation; shares compounds with Cl transport mod; HEK293 parental, thallium flux FluoZin-2 fluorescence slope; thallium flux slope at 10 µM; 33% of 3,700 active; AID 1718, 2009;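 active = thallium flux slope above the same plate's solvent-control mean plus 3 SD in both duplicate wells; inconclusive = duplicate wells that disagreed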;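 note: run without ouabain in cells lacking the KCC2 cotransporter; slope of fluorescence scaled to its starting value between 10 and 20 s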
The depositor's hits bear a star. A selection: hits, their analogues and other compounds. The true share with any hit is near 12%.

What do the screens show for `C(=C\c1ccccn1)/c1ccccn1`?
Ins promoter up: 0.22; Cl transport mod: 0.298

Results for Cc1ccc(C2=NOC3(CC(=O)N(c4ccc(C)cc4)C3=O)C2)cc1 (stereo not given) ?
Ins promoter up: -0.32; Cl transport mod: -0.607

Results for CCc1ccc(/C=N\NC(=O)c2ccc(Br)o2)s1 ?
ROMK primary: -0.000483; L major viab: -3.2; Ins promoter up: 0.74; Cl transport mod: 6.01*; WT yeast gro inh: -10.0; Insulin prom inh: -40.0; KCC2 secondary: 0.00938; KCC2 bumet counter: 0.022*; KCC2 sec2: 0.0306; HEK counter1: 0.0215*; KCC2 retest ouab: 0.0226; HEK counter2: 0.0122*

What do the screens show for `CCN(Cc1ccccc1)C(=S)Nc1cc(C(=O)OC)ccc1C(=O)OC`?
ROMK primary: 1.08; L major viab: -8.2; Ins promoter up: -0.48; Cl transport mod: 0.547; WT yeast gro inh: -5.8; Insulin prom inh: -72.4

Results for CCOC(=O)NCCOC(=O)Nc1ccc(Cl)cc1 ?
ROMK primary: 0.419; L major viab: -9.7; Ins promoter up: -0.18; Cl transport mod: 1.03; WT yeast gro inh: -7.5; Insulin prom inh: -18.2

How did COC(=O)Cn1cc(C#N)c2ccccc21 do in these assays?
ROMK primary: 0.785; L major viab: -6.7; Ins promoter up: 0.7; Cl transport mod: 0.143; WT yeast gro inh: -7.5; Insulin prom inh: -66.7

What do the screens show for `O=S(=O)(c1cccs1)N1CCCc2cccc(O)c21`?
ROMK primary: -0.475; L major viab: 12.7; Ins promoter up: 0.31; Cl transport mod: -0.137; WT yeast gro inh: -9.7; Insulin prom inh: 4.2

What do the screens show for `O=C(N/N=C/c1ccc2c(c1)OCO2)c1ccc2ccccc2n1`?
ROMK primary: 1.35; L major viab: 77.9*; Ins promoter up: 0.14; Cl transport mod: 4.85*; WT yeast gro inh: 9.8; KCC2 secondary: 0.0168; KCC2 bumet counter: 0.0183*; KCC2 sec2: 0.0324; HEK counter1: 0.012*; KCC2 retest ouab: 0.0204*; HEK counter2: 0.0158*

What do the screens show for `N#Cc1nc(Cc2ccccc2)oc1NCc1ccccc1Cl`?
L major viab: 22.6; Ins promoter up: 0.75; Cl transport mod: -2.94*; WT yeast gro inh: -0.9; KCC2 secondary: 0.00748; KCC2 bumet counter: 0.00581; KCC2 sec2: 0.0301; HEK counter1: 0.0057*; KCC2 retest ouab: 0.0159*; HEK counter2: 0.00992

Results for CCn1cc([N+](=O)[O-])c(C(=O)Nc2nc(-c3ccc(C)cc3)c(C)s2)n1 ?
ROMK primary: 0.967; L major viab: 9.3; Ins promoter up: -0.02; Cl transport mod: 0.139; WT yeast gro inh: -0.3; Insulin prom inh: -26.7

What do the screens show for `COCCNC(=O)C(c1ccco1)N(C(=O)Cn1nnc2ccccc21)c1ccc(C)cc1C` (stereo not given)?
L major viab: 13.1; Ins promoter up: 0.39; Cl transport mod: 0.451; WT yeast gro inh: -12.8; Insulin prom inh: -62.1

What do the screens show for `CN(CCO)c1cc(Sc2nc3ccccc3s2)c2nonc2c1[N+](=O)[O-]`?
L major viab: 8.1; WT yeast gro inh: 5.8; Insulin prom inh: -11.4; KCC2 secondary: 0.00596; KCC2 bumet counter: 0.015*; KCC2 sec2: 0.0333; HEK counter1: 0.0143*; KCC2 retest ouab: inconclusive; HEK counter2: 0.0169*

Results for O=C(OCn1nnc2ccccc2c1=O)C1COc2ccccc2O1 (stereo not given) ?
L major viab: 2.5; Ins promoter up: 0.29; WT yeast gro inh: -15.2

Results for COc1ccc(C2NC(=O)N(C)C3=C2C(=O)CC(C)(C)C3)cc1OC (stereo not given) ?
ROMK primary: 1.04; L major viab: -2.6; Cl transport mod: -0.334; WT yeast gro inh: 1.8; Insulin prom inh: 16.1

Results for O=C(NC(=S)Nc1nc(-c2ccccc2)cs1)c1ccco1 ?
ROMK primary: 0.95; L major viab: -3.8; Ins promoter up: 1.03; Cl transport mod: 16.5*; WT yeast gro inh: 4.6; KCC2 secondary: inconclusive; KCC2 bumet counter: 0.0451*; KCC2 sec2: 0.0301; HEK counter1: 0.0198*; KCC2 retest ouab: 0.0318*; HEK counter2: 0.0118*

How did O=C1CC(c2ccccc2)=NN1c1nc(-c2ccccc2)cs1 do in these assays?
ROMK primary: 0.472; L major viab: -5.5; Cl transport mod: 9.67*; WT yeast gro inh: -10.4; KCC2 secondary: 0.0133*; KCC2 bumet counter: 0.0391*; KCC2 sec2: 0.03; HEK counter1: 0.013*; KCC2 retest ouab: 0.0345*; HEK counter2: inconclusive

What do the screens show for `CCc1nnc(NC(=O)CSc2nnc(COc3ccccc3C)o2)s1`?
ROMK primary: 0.0884; L major viab: -6.0; Ins promoter up: -0.09; WT yeast gro inh: -26.6; Insulin prom inh: -76.5; KCC2 secondary: 0.00581; KCC2 bumet counter: inconclusive; KCC2 sec2: 0.0251*; HEK counter1: inconclusive; KCC2 retest ouab: 0.0156*; HEK counter2: 0.0106
